The supplement of paper PMC6555819

test system: VDR:RXRa (NR concentration 270 nM, RXRa partner concentration 90 nM); experiment: PBM binding z-score (relative to random genomic background probes); higher = stronger binding; sequences stand for … in GC…GCGATTGACAGCGTAGAATGAAGG
Protocol: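 Protein-binding microarray (Agilent 4x180K custom design, double-stranded 60-nt probes: 5' GC cap, 34-nt variable region, 24-nt constant primer region; full probe sequence given). Purified or IVT nuclear receptor:RXRα heterodimers (3:1 NR:RXRα, mostly 270:90 nM) or homodimers were incubated for 1 h in PBS with 2% milk and no ligand, then detected with Alexa488 antibodies. Fluorescence from o1-orientation probes (~5 replicates averaged) was converted to z-scores against 500 random hg19 background probes. Variable regions are seed direct-repeat (DR0–DR5) sites, all their single-nucleotide variants and half-site ablations.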

| Sequence | PBM binding z-score |
| --- | --- |
| CCAGACAGGTGAGATGGTAACTCAGCCTCGATTA | -0.293 |
| CCTACTTGGTCAAGGTCACACACGCTATAGGTAC | 3.97 |
| CCTTACGGGTCACGAGGTTCTAGCACGACGAGCG | 6.18 |
| CGTCCAAGGTCAGCGAGGTCAGTGAATGCCGAGT | 7.6 |
| TCTTGTAGATCAACAGGAGGTTAGGAAAGATCGA | 0.0401 |
| ATCTCTAGGTAAGACTCAGTTCACTGAAGAACGC | 1.74 |
| TCATATAAGTAAATGCTAGGTGAAAGTCCGATCT | 0.889 |
| CCGTCTGGGGCAAGGTTACCATAACGCACAGCCA | 0.236 |
| TCTCGTAGATCAATAGAGGTTAAGAAAGTGCGCT | 1.68 |
| ATCGAGAGGTCGTGAGGTGAGTATACAGAAAGGC | 3.3 |
| TCTTGTAGATCAACAGGAGGTTAAGAAGGATCGA | 0.575 |
| TCATATAGGTCAACAGGTGAAAGTCCGTAAGTTA | 4.41 |
| ATCACTAGGTAAAAGTTCAGTGAATCCCGAGGAT | 1.34 |
| AATACAGGGTCATCGTAGGCCAGCGTACGCACAG | 5.21 |
| CCTACTAGTTGACCATAAGGGCAACCGAAGCTCG | 0.471 |
| TCCTATAGGTAAATGCTAGGTGAAAGTCCGATCT | 0.359 |
| CGAACGAGGGCATGAGTTGATAGTAAATGCCGAT | 1.17 |
| CCTACTTGGCCATCAGGTCATTGATATCAACGTT | 2.12 |
| CCTACTGGGCCAAAAAGGTCATTGACGCCGATAA | 4.36 |
| ATCGGAAGGTCGAAGGTGAGTATACCCACCCGAA | 1.5 |

| Sequence | PBM binding z-score |
| --- | --- |
| TCAGACAGGTGACGGTAACTCAGGTACGCAGTCG | 0.324 |
| ACTTACGCGTCAACGAGGTTATAGCACGCGTATA | 3.57 |
| GCTGCTAGGTCAGGTTGGTCAGCTTACGGGTACG | 0.539 |
| ACTAGCAGGCCAAGGGTCACTCCAGATTAGTCCG | 2.32 |
| ATCTGTAGGTAAAGATAGTTCAGTGAATGCAAAT | 0.945 |
| AGAACGAGGGCACGTTGAGTTGATAGCAGAGTAG | 2.32 |
| ACTAGCAGGCCAATGGTCACTCAAGATTAGTCCG | -0.614 |
| CGTCCAAGGTCGATGCTAGGTCAGTGAAAGCATT | 2.26 |
| TATACAGGGTCAAAGGACAGAGTACGAATGTCGA | 4.6 |
| ACTCGGAGGACAAAGATCAGAGCTACGCCAGTGA | -0.289 |
| GCATATAGGTAATACAAGATGAAAGTCCGATTGT | -0.0142 |
| CGTCCAAGGTCAATGCTAGGTGAGTGAAAGCATT | 3.69 |
| TCATATAGGTAAATGCTAGGTTAAAGTCCGATCT | 1.33 |
| CGAACGAGGGCATGAGATGATAGCAAATGCCGAT | 0.478 |
| TCTGCTAGGACAGTTGGTCAGCTAACGAGCTGCC | -0.792 |
| CCTGCTTGGTCATGGTCAGCTAATCTACAGTATG | -0.22 |
| CGGCCTAGGTCAGGGCCAGTATAGGAGGAACGTT | 0.12 |
| TTACCAAGGTGAAGGTGGTTGATCCCTCTGTAGA | 0.0919 |
| ATCTCTAGGTAAACAAGTTCAGTGAATGCCGAAC | 4 |
| CGTCCAAGGTCAGCAGGTAAGTGAAAGCGACGTG | 2.55 |
